Only some compounds are listed: those with a hit (about 2.3% of all), similar ones and a draw of the others.
AMA1-RON2 inh: inhibitors of Plasmodium falciparum AMA1-RON2 interaction; AlphaScreen AMA1-biotinylated RON2 peptide binding; Potency, µM (titrated, usually from 58.2 µM), inactives show at the highest dose activity change, negative = inhibition, actives largely listed as inhibitors; actives 0.2% (n = 360,000); AID 720542;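 note: 0% = vehicle wells and -100% = peptide control; nearly all actives have a fitted effect of over 45% in size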
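AMA1 (3D7) with his tag at 25 nM final met compounds first, then biotinylated RON2 peptide at 25 nM; detection used donor plus acceptor beads, 10 µg/mL apiece, read by AlphaScreen after 30 min at room temperature.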
Marburg entry inh: inhibitors of Marburg virus binding or cell entry | actives 1.8% (n = 300,000) | Potency, µM (series often up to 37.8 µM), for inactives: at the top dose activity change, negative = inhibition, hits mostly inhibitors | Marburg virus pseudotyped entry inhibition, cell reporter; calls by dose curve; tested in HEK293 cells
AmpC inh no detg: AmpC beta-lactamase inhibition without detergent. P00811. Potency, µM (top dose mostly 57.1 µM), for inactives: at the highest dose activity change, negative = inhibition, actives largely listed as inhibitors. AmpC nitrocefin hydrolysis, absorbance 480 nm, 0.0001% Triton. actives 0.52% (n = 330,000);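 note: plate controls were no compound for no effect and no enzyme for full effect; nearly all actives have a fitted effect of over 20% in size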
Target sequence (P00811 whole entry, looked up): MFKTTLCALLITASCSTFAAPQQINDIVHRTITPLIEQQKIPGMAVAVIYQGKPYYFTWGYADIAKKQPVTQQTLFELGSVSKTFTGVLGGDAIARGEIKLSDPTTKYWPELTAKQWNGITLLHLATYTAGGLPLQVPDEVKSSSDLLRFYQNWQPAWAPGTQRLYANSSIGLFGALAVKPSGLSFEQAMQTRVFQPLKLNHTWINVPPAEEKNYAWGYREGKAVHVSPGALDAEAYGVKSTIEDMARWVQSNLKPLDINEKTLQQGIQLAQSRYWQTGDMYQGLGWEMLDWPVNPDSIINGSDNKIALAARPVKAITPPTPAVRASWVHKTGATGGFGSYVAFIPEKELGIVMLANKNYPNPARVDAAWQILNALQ
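AmpC (5.3 nM in the dispensed reagent) in 20 mM phosphate pH 7.0 with 0.01% (detergent screen) or 0.0001% Triton X-100 was preincubated with compounds for 15 min at room temperature. Nitrocefin was then added from an 800 uM solution, and hydrolysis was followed at 480 nm.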
AmpC detergent: blocks E. coli AmpC beta-lactamase in detergent assay; P00811; AmpC hydrolysis of nitrocefin, absorbance 480 nm, 0.01% Triton; Potency, µM (titrated, usually from 114 µM), without a hit: top-dose activity change, negative = inhibition, hits mostly inhibitors; actives 0.041% (n = 370,000);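 note: 0% = no-compound wells and -100% = no-enzyme wells; nearly all actives have a fitted effect of over 25% in size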
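AmpC (5.3 nM in the dispensed reagent) in 20 mM phosphate pH 7.0 with 0.01% (detergent screen) or 0.0001% Triton X-100 was preincubated with compounds for 15 min at room temperature. Nitrocefin was then added from an 800 uM solution, and hydrolysis was followed at 480 nm.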
Lassa entry inh: inhibitors of Lassa virus binding or cell entry. Lassa virus pseudotype entry inhibition, cell reporter. Potency, µM (series often up to 37.9 µM), without a hit: at the top dose activity change, negative = inhibition, actives largely listed as inhibitors. actives 1.2% (n = 300,000). AID 540256; calls by dose curve; tested in HEK293 cells; note: nearly all actives have a fitted effect of over 50% in size
* = called active by the depositor; ! = not active in a repeat; [ ] = another dose, or the depositor's remark. Unless noted, calls come from the whole dose curve; as a rule, active = well fitted curve in the direction sought with a large enough effect; inconclusive = small, poorly fitted or top-dose-only effect, or another doubt; inactive = no such curve, though single readings can be large; an effect the other way counts as inactive or inconclusive. Unless noted, % is set by controls: 0 for no effect and ±100 for the full control effect; potency is the fitted concentration of half-maximal effect.

What do the screens show for `COc1cccc(CN(C)CC2CCCN(CCc3ccccc3C)C2)c1` (stereo not given)?
AMA1-RON2 inh: -5.4%; AmpC inh no detg: 1.9%; AmpC detergent: -9.6%

Results for O=C(Nc1ccccc1)c1nnsc1S(=O)c1ccc(Cl)cc1 (stereo not given) ?
AMA1-RON2 inh: -3.8%; Marburg entry inh: inconclusive; AmpC inh no detg: 14.1µM*; AmpC detergent: inconclusive; Lassa entry inh: inconclusive

How did CCC(=O)N1CCc2cc(Br)cc(S(=O)(=O)CCC(=O)NCCc3cccc(C)c3)c21 do in these assays?
AmpC detergent: -8.1%; Lassa entry inh: 10.0%[46.1 µM]

Results for O=S(=O)(c1ccc(-n2cnnn2)cc1)N1CCN(c2cccc(C(F)(F)F)c2)CC1 ?
Marburg entry inh: -0.9%[46.1 µM]; AmpC detergent: 16.0%; Lassa entry inh: 2.8%[46.1 µM]

What do the screens show for `O=C(NN=C(c1ccccc1)c1ccccn1)c1ccccc1`?
AMA1-RON2 inh: 45.8%; Marburg entry inh: 6.31µM*; AmpC inh no detg: -12.2%; Lassa entry inh: inconclusive

What do the screens show for `Cn1c(SCC(=O)Nc2nccs2)nnc1-c1ccc(S(=O)(=O)N2CCCC2)cc1`?
AMA1-RON2 inh: 5.1%; Marburg entry inh: 10.7%; AmpC inh no detg: -14.8%; AmpC detergent: -11.5%; Lassa entry inh: 0.3%

What do the screens show for `O=c1[nH]c(CN2CCN(C/C=C/c3ccccc3)CC2)nc2cc(Cl)ccc12`?
AMA1-RON2 inh: 22.7%; Marburg entry inh: 4.11µM*; AmpC inh no detg: 115.4%; AmpC detergent: 2.7%; Lassa entry inh: 1.1%

What do the screens show for `Cc1ccc(Cl)cc1N1CCN(C(=O)CSc2nnc3n2C(C)(C)Cc2ccccc2-3)CC1`?
AMA1-RON2 inh: -6.9%; Marburg entry inh: 11.6µM*; AmpC inh no detg: 20.2%; AmpC detergent: -2.3%; Lassa entry inh: inconclusive

How did O=C(CN1CCCC1)Nc1ccc(Oc2ccc(NC(=O)CN3CCCC3)cc2)cc1 do in these assays?
AMA1-RON2 inh: 16.7%; Marburg entry inh: 2.06µM*; AmpC inh no detg: -10.3%; AmpC detergent: -0.7%; Lassa entry inh: 13µM*

How did O=C(COC(=O)c1ccccc1C(=O)c1ccccc1)Nc1ccc(SC(F)F)cc1 do in these assays?
AMA1-RON2 inh: -0.3%[11.6 µM]; Marburg entry inh: inconclusive; AmpC inh no detg: -29.5%; AmpC detergent: -8.3%; Lassa entry inh: 16.4µM*

How did Cc1ccc(C(C)C)c(OCc2ccc(C(=O)N/N=C/c3ccc(O)c(O)c3)cc2)c1 do in these assays?
AMA1-RON2 inh: 19.8%; Marburg entry inh: inconclusive; AmpC inh no detg: -18.6%; AmpC detergent: 17.2%; Lassa entry inh: inconclusive

What do the screens show for `CN(C)c1ccc(NC(=O)c2ccc(COc3cccc(Cl)c3)o2)cc1`?
AMA1-RON2 inh: 28.2µM*; Marburg entry inh: -16.4%; AmpC inh no detg: -12.1%; AmpC detergent: -4.5%; Lassa entry inh: -2.0%

What do the screens show for `Cc1oc2c(c1C(=O)Nc1ccccc1Br)C1=NCCN1C=N2`?
AmpC detergent: 18.9%; Lassa entry inh: 10.5%[46.1 µM]

How did CC1(C)S[C@@H]2[C@H](NC(=O)Cc3ccccc3)C(=O)N2[C@H]1C(=O)O do in these assays?
AMA1-RON2 inh: 24.8%; Marburg entry inh: -4.6%; AmpC inh no detg: 0.9%; AmpC detergent: 1.8%; Lassa entry inh: 4.1%

How did CC(C)c1nn2c(=O)cc(COC(=O)c3cccc(NC(=O)CCc4ccccc4)c3)nc2s1 do in these assays?
AmpC detergent: 8.7%; Lassa entry inh: 20.1%[46.1 µM]

How did COc1ccc(OC)c(C(c2nnnn2C2CCCC2)N2CCN(c3ccccc3)CC2)c1 (stereo not given) do in these assays?
AMA1-RON2 inh: inconclusive; Marburg entry inh: 10µM*; AmpC inh no detg: 45.5%; AmpC detergent: -14.4%; Lassa entry inh: inconclusive

Results for CCN(C1CCCCC1)S(=O)(=O)c1ccc(S(=O)(=O)N2CCN(CCC#N)CC2)cc1 ?
AMA1-RON2 inh: -4.4%; Marburg entry inh: 0.0%; AmpC inh no detg: 6.31µM*; AmpC detergent: -15.0%

Results for O=C(Nc1nc2cc3c(cc2s1)OCO3)c1ccco1 ?
AMA1-RON2 inh: 4.0%; Marburg entry inh: inconclusive; AmpC inh no detg: -16.5%; AmpC detergent: -0.7%; Lassa entry inh: inconclusive

What do the screens show for `Cc1ccc(-c2nnc(SCC(=O)c3ccc(Cl)cc3)n2-c2ccccc2)cc1`?
AmpC detergent: -5.5%; Lassa entry inh: -12.0%[46.1 µM]

What do the screens show for `CCOC(=O)c1c(C)[nH]c(=S)c(C#N)c1-c1ccc(Cl)cc1`?
AMA1-RON2 inh: 74.9%; Marburg entry inh: 6.4%; AmpC inh no detg: 28.2µM*; AmpC detergent: -6.2%; Lassa entry inh: -17.7%

Results for COC(=O)CCc1c(C)[nH]c(C(=O)OCc2ccccc2)c1C ?
AMA1-RON2 inh: inconclusive; Marburg entry inh: -12.8%; AmpC inh no detg: 3.9%; AmpC detergent: -11.3%; Lassa entry inh: 7.08µM*

Results for COc1cc(OC)c2c(C)c(CC(=O)NCc3ccccc3OC)c(=O)oc2c1 ?
Marburg entry inh: -4.3%[46.1 µM]; AmpC detergent: 7.9%; Lassa entry inh: -0.5%[46.1 µM]

How did COc1ccc(C2C(C#N)=C(N)N(c3ccccc3C#N)C3=C2C(=O)CCC3)cc1CN1CCCC1 (stereo not given) do in these assays?
AMA1-RON2 inh: -10.2%; Marburg entry inh: 5.8µM*; AmpC inh no detg: -3.1%; AmpC detergent: -6.9%; Lassa entry inh: 0.9%

How did O=C(c1ccc2c(Cl)c3c(nc2c1)CCCC3)N1CCN(c2ccccc2F)CC1 do in these assays?
Marburg entry inh: 0.7%[46.1 µM]; AmpC detergent: 9.8%; Lassa entry inh: -11.1%[46.1 µM]

How did CC1Sc2ccc(C(=O)Nc3ncccc3O)cc2NC1=O (stereo not given) do in these assays?
AMA1-RON2 inh: 33.2%; Marburg entry inh: 10µM*; AmpC inh no detg: -6.8%; AmpC detergent: -0.3%; Lassa entry inh: inconclusive

Results for Cn1cccc1/C=C1\SC(=S)N(NC(=O)c2ccccc2O)C1=O ?
AMA1-RON2 inh: 8.6%; Marburg entry inh: 2.4%[46.1 µM]; AmpC inh no detg: -44.1%; AmpC detergent: 1.9%; Lassa entry inh: 4.0%

How did CCCn1c(N)c(C(=O)CSc2nc(C)cs2)c(=O)n(C)c1=O do in these assays?
AMA1-RON2 inh: 0.0%; Marburg entry inh: 10µM*; AmpC inh no detg: -11.7%; AmpC detergent: -4.2%; Lassa entry inh: -24.4%

How did CCC(C)CN1C(=O)NC(CCc2ccccc2)C(C(C)=O)=C1C (stereo not given) do in these assays?
Marburg entry inh: -18.2%[14.2 µM]

How did CC(C)(C)c1ccc(-c2nc(S(=O)(=O)c3ccccc3)c(N3CCOCC3)o2)cc1 do in these assays?
Marburg entry inh: inconclusive; AmpC detergent: 20.9%; Lassa entry inh: inconclusive

What do the screens show for `COc1ccc2nc3cc(Cl)ccc3c(Nc3cc(C(C)C)c(O)cc3C)c2c1`?
AMA1-RON2 inh: 15.8µM*; Marburg entry inh: 11.2µM*; AmpC inh no detg: -20.4%; AmpC detergent: -6.2%; Lassa entry inh: inconclusive
